This note sets out measurements from PubChem BioAssay.

The test system of assay [1] is PRMT1 (protein arginine N-methyltransferase 1). The experiment in a line: PRMT1 binders on small-molecule microarrays, primary screen, biochemical, small-molecule microarray, 635 nm fluorescence (AID 1088).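 Further: binding of Prmt1 protein to compounds spotted on small-molecule microarray slides.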 The following applies: small-molecule microarray binding, higher = more signal.
Assay [2] is described as follows: yeast growth modulation, basal conditions, primary screen, YJM789 clinical isolate, OD600, 24 h (AID 1089).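 Further: growth of clinical yeast isolate S. cerevisiae YJM 789 seeded 1000 cells per well; test concentration not given here.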 As to conditions: S. cerevisiae YJM789 growth, higher = more signal, called active from +8 up or from −8 down.
A short description of assay [3]: fission yeast growth modulation, primary screen, strain 972, OD600, 24 h, no modulator (AID 1090).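 Further: basal condition with compound alone and no growth modifier present; test concentration not given here.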 The following applies: S. pombe 972 growth, higher = more signal, called active from +8 up or from −8 down.
Assay [4] is described as follows: S. cerevisiae growth modulation with rapamycin, primary screen, strain BY4716, OD600, 96 h (AID 1091). Further: test concentration not given here. As to conditions: higher = more signal, called active from +8 up or from −8 down.
For assay [5], the target named is Torsin-1A-interacting protein 2 (Homo sapiens) (UniProt Q8NFQ8). The experiment in a line: LULL1 binders on small-molecule microarray, primary screen, cell lysate, human LULL1 lysate, 635/667 nm fluorescence (AID 1092).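 Further: probe is lysate of COS7 cells overexpressing human LULL1; score merges per-feature 667 nm fluorescence with signal-to-noise.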 The following applies: hLULL1 lysate binding, 635 nm fluorescence, higher = more signal.
Assay [6] is described as follows: E. coli growth modulation, two-sided OD650, primary screen, E. coli filamentation project, strain DRC41, 24 h (AID 1093).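 Further: MC1000 strain lacking acrAB efflux and sulA so SOS filamentation is blocked; test concentration not given here.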 As to conditions: OD650, 24 h, higher = more signal, called active from +8 up or from −8 down.
A short description of assay [7]: small-molecule microarray binders of probe aLefty2, primary screen, biochemical, biotinylated probe, 635/667 nm fluorescence (AID 1094).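 Further: score merges spot fluorescence near 667 nm with spot signal-to-noise ratio.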 As to conditions: higher = more signal.
The test system of assay [8] is Noggin (protein binding on small-molecule microarray). The experiment in a line: Noggin binders on small-molecule microarray, primary screen, biochemical, 635/667 nm fluorescence (AID 1095).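 Further: score merges 667 nm feature fluorescence with signal to noise over triplicate slides.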 The following applies: 635 nm fluorescence, higher = more signal.
The target of assay [9] is Neurogenic locus notch homolog protein 3 (Homo sapiens) (UniProt Q9UM47). The experiment in a line: NOTCH3 binders on small-molecule microarray, primary screen, biochemical, 635/667 nm fluorescence (AID 1096). The following applies: NOTCH3 binding, 635 nm fluorescence, higher = more signal.
A short description of assay [10]: small-molecule microarray binders of probe aEGFR, primary screen, biochemical, biotinylated probe, 635/667 nm fluorescence (AID 1097).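 Further: probe is a biotinylated anti-EGFR antibody binding compounds printed on slides; score combines fluorescence near 667 nm and signal to noise of each spot.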 As to conditions: higher = more signal.
Assay [11] concerns Plasmodium falciparum Sir2 (PF13_0152, Sir2A). The experiment in a line: pfSir2 binders on small-molecule microarrays, primary screen, biochemical, small-molecule microarray, 635 nm fluorescence (AID 1098).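 Further: score merges spot fluorescence intensity with its signal-to-noise ratio.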 As to conditions: small-molecule microarray binding, fluorescence 635 nm; higher = more signal.
The nature of assay [12]: small-molecule microarray binders of probe aDKK1, primary screen, biochemical, biotinylated probe, 635/667 nm fluorescence (AID 1099).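 Further: score merges 667nm spot fluorescence with signal to noise across triplicate slides; reference of the scale not given here.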 The following applies: higher = more signal.
Assay [13] in a line: small-molecule microarray binders of probe aCHRDL2, primary screen, biochemical, biotinylated probe, 635/667 nm fluorescence (AID 1100). As to conditions: higher = more signal.
Assay [14] in a line: splicing luciferase reporter signal modulators, primary screen, spliceosome inhibition project, cell-based, HEK293, splice +/- reporter (AID 1101).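 Further: HEK293 cells carrying a splicing-competent luciferase reporter gene; test concentration not given here.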 The following applies: luminescence, 24 h, higher = more signal, called active from +8 up or from −8 down. (Reporter assays use an easily measured gene product as a stand-in for the process of interest.)
The target of assay [15] is Fibroblast growth factor 10 (Homo sapiens) (UniProt O15520). The experiment in a line: FGF10 binders on small-molecule microarrays, primary screen, biochemical, small-molecule microarray, 635 nm fluorescence (AID 1102). As to conditions: FGF10 binding, fluorescence 635 nm, higher = more signal.
Assay [16] concerns glycogen synthase kinase-3 (GSK3A per assay name; protocol says GSK3B). The experiment in a line: GSK3 binders on small-molecule microarrays, primary screen, biochemical, small-molecule microarray, 635 nm fluorescence, GSK3A (AID 1103). Further: the record names both GSK3A and GSK3B. As to conditions: small-molecule microarray binding, fluorescence 635 nm; higher = more signal.
Assay [17] has as its target Epidermal growth factor receptor (Homo sapiens) (UniProt P00533). The experiment in a line: EGFR binders on small-molecule microarrays, primary screen, biochemical, small-molecule microarray, 635 nm fluorescence (AID 1104).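 Further: score merges 667 nm emission intensity with spot signal to noise over triplicate slides.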 The following applies: EGFR binding, higher = more signal.
In assay [18] the target is Follistatin-related protein 3 (Homo sapiens) (UniProt O95633). The experiment in a line: FSTL3 binders on small-molecule microarrays, primary screen, biochemical, small-molecule microarray, 635 nm fluorescence (AID 1105).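 Further: score merges emission near 667 nm and signal to noise per printed spot across three slides.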 As to conditions: FSTL3 binding, higher = more signal.
For assay [19], the target named is Dickkopf-related protein 1 (Homo sapiens) (UniProt O94907). The experiment in a line: DKK1 binders on small-molecule microarrays, primary screen, biochemical, small-molecule microarray, 635 nm fluorescence scan (AID 1106).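 Further: score merges emission near 667 nm with signal to noise over three replicate slides.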 As to conditions: DKK1 binding, higher = more signal.
For assay [20], the system named is Inhibin beta A chain (activin A). The experiment in a line: INHBA (activin A) binders on microarrays, primary screen, biochemical, small-molecule microarray, 635 nm fluorescence scan (AID 1107).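 Further: mouse activin A protein probed at 4.33 µg/mL on printed slides; score merges bound-protein fluorescence near 667 nm with spot signal-to-noise.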 As to conditions: small-molecule microarray binding, higher = more signal.

Activity calls are given as the source filed them.

Sequence of Torsin-1A-interacting protein 2 (Homo sapiens) (Q8NFQ8 whole entry, looked up): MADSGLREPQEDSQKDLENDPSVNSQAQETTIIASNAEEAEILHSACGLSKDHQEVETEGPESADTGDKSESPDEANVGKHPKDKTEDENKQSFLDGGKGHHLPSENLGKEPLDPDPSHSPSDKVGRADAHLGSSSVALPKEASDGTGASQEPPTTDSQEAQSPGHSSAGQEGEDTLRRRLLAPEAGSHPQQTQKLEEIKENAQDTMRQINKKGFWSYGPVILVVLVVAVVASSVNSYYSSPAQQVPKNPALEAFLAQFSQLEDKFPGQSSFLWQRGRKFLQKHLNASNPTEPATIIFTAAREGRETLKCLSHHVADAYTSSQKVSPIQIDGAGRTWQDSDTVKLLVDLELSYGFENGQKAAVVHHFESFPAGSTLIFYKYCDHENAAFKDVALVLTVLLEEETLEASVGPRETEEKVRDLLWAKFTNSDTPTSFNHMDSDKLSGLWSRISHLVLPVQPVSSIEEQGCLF
Sequence of Follistatin-related protein 3 (Homo sapiens) (O95633 whole entry, looked up): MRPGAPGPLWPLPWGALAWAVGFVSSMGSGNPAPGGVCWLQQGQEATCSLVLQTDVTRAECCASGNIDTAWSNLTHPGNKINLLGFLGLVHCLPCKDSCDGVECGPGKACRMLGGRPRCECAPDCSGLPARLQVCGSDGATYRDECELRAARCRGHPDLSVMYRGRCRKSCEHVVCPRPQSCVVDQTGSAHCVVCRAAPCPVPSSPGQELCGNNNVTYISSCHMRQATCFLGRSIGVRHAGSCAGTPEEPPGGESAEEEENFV
Sequence of Dickkopf-related protein 1 (Homo sapiens) (O94907 whole entry, looked up): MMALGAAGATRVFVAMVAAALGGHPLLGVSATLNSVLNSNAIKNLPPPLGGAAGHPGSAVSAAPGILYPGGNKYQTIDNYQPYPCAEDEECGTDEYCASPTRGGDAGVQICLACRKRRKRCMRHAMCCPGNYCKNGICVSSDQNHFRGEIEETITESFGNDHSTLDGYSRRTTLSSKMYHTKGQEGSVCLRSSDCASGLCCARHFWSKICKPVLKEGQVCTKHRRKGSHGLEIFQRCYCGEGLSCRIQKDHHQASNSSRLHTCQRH
Sequence of Neurogenic locus notch homolog protein 3 (Homo sapiens) (Q9UM47 whole entry, looked up): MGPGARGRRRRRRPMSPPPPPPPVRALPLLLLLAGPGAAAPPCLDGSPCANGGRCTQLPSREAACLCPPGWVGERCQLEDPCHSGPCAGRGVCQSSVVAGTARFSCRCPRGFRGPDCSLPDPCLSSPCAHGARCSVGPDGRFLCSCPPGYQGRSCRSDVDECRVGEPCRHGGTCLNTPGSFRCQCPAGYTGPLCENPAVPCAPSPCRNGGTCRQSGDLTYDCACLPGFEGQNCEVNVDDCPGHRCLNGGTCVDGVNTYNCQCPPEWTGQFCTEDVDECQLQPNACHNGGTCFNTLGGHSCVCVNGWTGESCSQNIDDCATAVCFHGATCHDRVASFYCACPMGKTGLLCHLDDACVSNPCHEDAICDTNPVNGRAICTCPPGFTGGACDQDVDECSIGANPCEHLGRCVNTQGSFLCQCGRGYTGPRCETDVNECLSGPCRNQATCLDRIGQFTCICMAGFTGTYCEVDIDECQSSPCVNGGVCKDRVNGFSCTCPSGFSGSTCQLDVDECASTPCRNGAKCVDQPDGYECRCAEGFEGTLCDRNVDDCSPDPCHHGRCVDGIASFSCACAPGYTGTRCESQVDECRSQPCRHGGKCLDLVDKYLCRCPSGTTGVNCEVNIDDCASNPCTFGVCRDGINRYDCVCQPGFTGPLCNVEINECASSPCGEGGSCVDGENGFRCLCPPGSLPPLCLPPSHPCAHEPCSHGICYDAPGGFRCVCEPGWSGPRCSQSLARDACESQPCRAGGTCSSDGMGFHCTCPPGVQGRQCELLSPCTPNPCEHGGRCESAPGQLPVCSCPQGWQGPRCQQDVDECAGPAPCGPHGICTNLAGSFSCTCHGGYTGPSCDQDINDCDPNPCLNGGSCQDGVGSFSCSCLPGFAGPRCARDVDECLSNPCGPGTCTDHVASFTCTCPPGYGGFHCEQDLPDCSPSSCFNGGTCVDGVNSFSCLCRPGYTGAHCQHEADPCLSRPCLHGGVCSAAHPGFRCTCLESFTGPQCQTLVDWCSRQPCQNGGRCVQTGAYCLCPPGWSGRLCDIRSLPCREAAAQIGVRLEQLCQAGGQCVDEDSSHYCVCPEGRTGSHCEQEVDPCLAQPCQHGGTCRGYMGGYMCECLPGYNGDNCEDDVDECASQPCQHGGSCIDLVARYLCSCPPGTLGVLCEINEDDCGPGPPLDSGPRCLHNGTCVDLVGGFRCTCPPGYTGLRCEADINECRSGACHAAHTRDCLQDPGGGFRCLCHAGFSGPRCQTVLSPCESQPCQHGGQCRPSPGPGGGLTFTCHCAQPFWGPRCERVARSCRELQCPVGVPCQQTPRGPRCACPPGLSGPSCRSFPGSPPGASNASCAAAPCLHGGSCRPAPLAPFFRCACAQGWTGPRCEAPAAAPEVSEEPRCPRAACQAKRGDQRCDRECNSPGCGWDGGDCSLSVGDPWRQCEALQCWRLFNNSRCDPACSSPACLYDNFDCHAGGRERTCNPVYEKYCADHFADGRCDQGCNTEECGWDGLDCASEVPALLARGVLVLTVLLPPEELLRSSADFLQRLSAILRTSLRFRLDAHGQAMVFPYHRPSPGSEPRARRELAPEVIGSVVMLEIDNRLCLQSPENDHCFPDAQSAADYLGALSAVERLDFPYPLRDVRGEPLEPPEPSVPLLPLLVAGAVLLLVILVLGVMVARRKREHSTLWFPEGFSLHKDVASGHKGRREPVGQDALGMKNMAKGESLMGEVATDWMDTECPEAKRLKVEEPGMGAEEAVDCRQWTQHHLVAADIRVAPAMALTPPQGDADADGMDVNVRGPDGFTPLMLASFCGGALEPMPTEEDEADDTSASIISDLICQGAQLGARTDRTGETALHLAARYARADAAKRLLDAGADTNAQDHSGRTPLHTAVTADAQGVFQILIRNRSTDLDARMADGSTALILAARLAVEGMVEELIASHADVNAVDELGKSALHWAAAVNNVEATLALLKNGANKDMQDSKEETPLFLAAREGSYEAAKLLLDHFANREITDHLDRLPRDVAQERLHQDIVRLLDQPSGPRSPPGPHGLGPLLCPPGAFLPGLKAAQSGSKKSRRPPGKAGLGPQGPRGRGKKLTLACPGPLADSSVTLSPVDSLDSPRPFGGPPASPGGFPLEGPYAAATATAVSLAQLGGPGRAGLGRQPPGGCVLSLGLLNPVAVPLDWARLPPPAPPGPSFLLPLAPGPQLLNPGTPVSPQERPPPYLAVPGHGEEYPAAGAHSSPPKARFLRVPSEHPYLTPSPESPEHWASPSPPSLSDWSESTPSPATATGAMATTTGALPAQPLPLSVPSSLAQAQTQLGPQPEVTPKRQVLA
Sequence of Fibroblast growth factor 10 (Homo sapiens) (O15520 whole entry, looked up): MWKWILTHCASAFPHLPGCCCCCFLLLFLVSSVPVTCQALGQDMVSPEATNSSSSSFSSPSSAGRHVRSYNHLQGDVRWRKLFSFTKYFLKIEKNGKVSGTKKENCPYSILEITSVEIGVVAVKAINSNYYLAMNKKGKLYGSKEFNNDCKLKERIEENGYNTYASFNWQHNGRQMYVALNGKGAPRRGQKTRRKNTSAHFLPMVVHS
Sequence of Epidermal growth factor receptor (Homo sapiens) (P00533 whole entry, looked up): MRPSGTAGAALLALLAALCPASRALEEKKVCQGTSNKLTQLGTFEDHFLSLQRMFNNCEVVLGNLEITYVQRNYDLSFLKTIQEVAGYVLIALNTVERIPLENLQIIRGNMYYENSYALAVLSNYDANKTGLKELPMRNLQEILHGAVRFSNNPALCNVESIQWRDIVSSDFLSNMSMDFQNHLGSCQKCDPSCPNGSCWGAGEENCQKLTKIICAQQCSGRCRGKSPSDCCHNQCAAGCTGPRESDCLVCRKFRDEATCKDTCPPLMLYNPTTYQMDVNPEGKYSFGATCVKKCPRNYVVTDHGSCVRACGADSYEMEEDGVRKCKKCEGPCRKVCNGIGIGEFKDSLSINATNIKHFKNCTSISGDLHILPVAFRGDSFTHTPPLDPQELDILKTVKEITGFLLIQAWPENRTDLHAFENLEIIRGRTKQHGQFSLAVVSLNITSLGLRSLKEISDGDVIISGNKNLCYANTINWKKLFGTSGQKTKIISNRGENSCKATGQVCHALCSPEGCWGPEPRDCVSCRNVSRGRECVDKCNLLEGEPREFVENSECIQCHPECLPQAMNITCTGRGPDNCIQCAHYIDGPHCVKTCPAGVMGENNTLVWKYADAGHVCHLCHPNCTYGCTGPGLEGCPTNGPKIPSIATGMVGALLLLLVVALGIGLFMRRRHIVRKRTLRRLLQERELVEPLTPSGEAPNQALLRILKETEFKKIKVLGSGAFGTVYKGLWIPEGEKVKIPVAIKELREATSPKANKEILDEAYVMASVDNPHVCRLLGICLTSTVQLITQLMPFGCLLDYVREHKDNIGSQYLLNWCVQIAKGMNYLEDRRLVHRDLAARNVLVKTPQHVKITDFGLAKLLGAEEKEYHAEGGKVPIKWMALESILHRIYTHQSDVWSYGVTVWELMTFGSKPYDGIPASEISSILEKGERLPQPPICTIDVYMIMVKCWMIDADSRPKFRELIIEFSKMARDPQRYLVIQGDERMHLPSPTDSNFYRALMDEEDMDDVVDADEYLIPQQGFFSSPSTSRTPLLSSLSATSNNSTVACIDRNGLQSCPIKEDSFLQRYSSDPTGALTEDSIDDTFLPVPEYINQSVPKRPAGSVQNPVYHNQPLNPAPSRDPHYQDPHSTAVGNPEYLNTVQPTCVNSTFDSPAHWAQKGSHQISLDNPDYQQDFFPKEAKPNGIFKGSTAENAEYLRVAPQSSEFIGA

With `COc1ccccc1CN1C(=O)c2ccccc2[C@](Cc2ccccc2I)(C(=O)NC2CC2)[C@@H]1c1ccc(CO)cc1`, the composite z-score in [1] is 1.54; in assay [5], 3.3; in [7], -0.117; in [8], 1.1; in [9], 1.06; in assay [10], -0.0897. In addition, the composite z-score in assay [11] is 1.58; in assay [12], -0.617; in assay [13], 0.042; in assay [15], 1.23; in assay [16] it was 1.33; in assay [17] it was 0.385. Besides, the composite z-score in assay [18] was 1.29; in assay [19] it was 0.974; in assay [20], 0.154. Besides, the z-score was -0.357 (inactive) in [2]; 0.642 (inactive) in [3]; 2.01 (inactive) in assay [4]; 0.199 (inactive) in assay [6]; 0.0417 (inactive) in assay [14].
Consider `C=C(C(=O)CC[C@@H](OC(=O)c1cccnc1)c1ccc(CO)o1)C(C)C`, for which the composite z-score in [1] is 1.54; in [5], 1.97; in assay [7] it was -0.0415; in assay [8] it was 1.53; in assay [9] it was 1.14; in assay [10] it was -0.0697. The composite z-score in assay [11] is 0.392; in [12], -0.174; in assay [13], -0.36; in [15], 1.16; in [16], 0.803; in assay [17], 0.152. In addition, the composite z-score in assay [18] came out at 0.933; in assay [19], 0.479; in assay [20], 1.04. Further, the z-score in assay [2] was 0.813 (inactive); in [3], -0.485 (inactive); in assay [4] it was -0.0796 (inactive); in [6] it was -0.601 (inactive); in assay [14], 1.38 (inactive).
For the compound `CC(C)[Si]1(C(C)C)O[C@@H](c2ccccc2)c2cc(-c3ccc(-c4ccc(Cl)c(Cl)c4)o3)nc(CCc3ccccc3)c21`, the composite z-score in [1] was 0.324; in [5] it was 0.883; in [7] it was -0.126; in assay [8] it was -1.37; in [9], -1.78; in assay [10], -0.248. In addition, the composite z-score was -0.708 in [11]; 0.147 in assay [12]; 0.731 in assay [13]; -0.707 in assay [15]; -0.345 in [16]; -0.844 in assay [17]. Besides, the composite z-score in assay [18] is -1.54; in assay [19], -1.25; in [20], 0.949. The z-score in [2] is 0.149 (inactive); in [3], -2.2 (inactive); in [4], 3.08 (inactive); in assay [6], -0.823 (inactive); in assay [14], 0.428 (inactive).
Consider `COC(=O)[C@@]1(Cc2ccccc2)[C@H]2c3cc(C(=O)N(C)C)n(Cc4ccccc4)c3C[C@H]2CN1C(=O)c1ccccc1`, for which the composite z-score in assay [1] was -0.361; in assay [5], 2.59; in assay [7] it was 0.434; in assay [8] it was 0.018; in [9] it was 0.85; in assay [10], 0.291. Besides, the composite z-score is 1.05 in assay [11]; 0.855 in [12]; 0.816 in assay [13]; 0.69 in assay [15]; -0.0617 in [16]; -0.262 in assay [17]. Moreover, the composite z-score in assay [18] was 0.383; in [19] it was -0.61; in [20], 0.735. The z-score in assay [2] is 0.84 (inactive); in assay [3], 1.74 (inactive); in assay [4] it was 1.51 (inactive); in assay [6], -0.813 (inactive); in [14] it was -1.03 (inactive).
With `C=CCNC(=O)[C@H]1[C@@H]2C(=O)O[C@@H](c3ccccc3)[C@@H](c3ccccc3)N2[C@@H](c2ccc(OCCO)cc2)[C@]12C(=O)N(C(=O)OCCOC)c1ccc(C#CC3(O)CCCCCC3)cc12`, the composite z-score in [1] was 1.54; in [5], 2.42; in assay [7] it was -0.0319; in [8], 1.6; in assay [9], 1.04; in [10] it was 0.122. Moreover, the composite z-score was 1.55 in [11]; 0.456 in assay [12]; 0.33 in assay [13]; 1.42 in assay [15]; 1.31 in assay [16]; 1.02 in [17]. For the same compound, the composite z-score in [18] amounted to 1.48; in [19], 1.23; in [20], 1.18. Further, the z-score was 1.95 (inactive) in [2]; 0.97 (inactive) in [3]; 6.64 (inactive) in [4]; 1.08 (inactive) in assay [6]; -0.569 (inactive) in assay [14].
For `C=CCCN(CC#C[C@H]1Oc2ccccc2S(=O)(=O)N2CCC[C@@H]12)S(=O)(=O)c1ccc(C)cc1`, the composite z-score was 0.514 in assay [1]; 0.974 in [5]; -0.139 in [7]; 0.264 in assay [8]; 0.18 in [9]; -0.145 in [10]. For the same compound, the composite z-score in [11] is 0.327; in assay [12], -0.342; in [13], -0.289; in assay [15], 0.371; in assay [16], 0.0464; in assay [17] it was 0.185. Further, the composite z-score in [18] came to 0.485; in assay [19] it was 0.435; in [20], 1.45. For the same compound, the z-score in assay [2] was 1.15 (inactive); in [3], -1.7 (inactive); in [4], 0.965 (inactive); in assay [6], -1.59 (inactive); in assay [14], 3.09 (inactive).
